# Reference: ChEMBL document CHEMBL1961873, “Compounds: GSK PKIS; Assays: Nanosyn kinase panel” (2012)
# Tests used:
# [1] = target: T1, Inhibitor of nuclear factor kappa-B kinase subunit epsilon (Homo sapiens) (UniProt Q14164); conditions: at 1 µM;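 further: reported values are averaged percent inhibition figures against human IKKε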
# T1 sequence (whole entry): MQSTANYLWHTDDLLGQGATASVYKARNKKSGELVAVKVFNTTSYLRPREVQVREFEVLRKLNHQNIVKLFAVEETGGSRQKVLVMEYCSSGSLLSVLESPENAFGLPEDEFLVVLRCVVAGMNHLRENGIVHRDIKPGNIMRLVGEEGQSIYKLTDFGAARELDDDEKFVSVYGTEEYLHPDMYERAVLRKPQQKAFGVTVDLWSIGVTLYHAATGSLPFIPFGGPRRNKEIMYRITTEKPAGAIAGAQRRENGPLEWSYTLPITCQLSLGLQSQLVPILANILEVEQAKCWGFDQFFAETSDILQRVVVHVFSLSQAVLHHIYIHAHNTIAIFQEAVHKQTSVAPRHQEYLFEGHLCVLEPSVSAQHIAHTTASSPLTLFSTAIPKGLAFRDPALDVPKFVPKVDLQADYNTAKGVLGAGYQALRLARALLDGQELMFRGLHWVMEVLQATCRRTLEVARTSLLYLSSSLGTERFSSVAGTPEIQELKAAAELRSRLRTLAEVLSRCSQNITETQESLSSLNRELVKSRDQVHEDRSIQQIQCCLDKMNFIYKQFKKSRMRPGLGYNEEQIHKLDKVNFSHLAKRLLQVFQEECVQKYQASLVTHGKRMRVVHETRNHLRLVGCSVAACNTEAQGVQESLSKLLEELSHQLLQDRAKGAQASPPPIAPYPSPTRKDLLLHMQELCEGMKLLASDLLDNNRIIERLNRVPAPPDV
# [2] = target: T2, Serine/threonine-protein kinase Nek1 (Homo sapiens) (UniProt Q96PY6); conditions: at 0.1 µM
# T2 sequence (whole entry): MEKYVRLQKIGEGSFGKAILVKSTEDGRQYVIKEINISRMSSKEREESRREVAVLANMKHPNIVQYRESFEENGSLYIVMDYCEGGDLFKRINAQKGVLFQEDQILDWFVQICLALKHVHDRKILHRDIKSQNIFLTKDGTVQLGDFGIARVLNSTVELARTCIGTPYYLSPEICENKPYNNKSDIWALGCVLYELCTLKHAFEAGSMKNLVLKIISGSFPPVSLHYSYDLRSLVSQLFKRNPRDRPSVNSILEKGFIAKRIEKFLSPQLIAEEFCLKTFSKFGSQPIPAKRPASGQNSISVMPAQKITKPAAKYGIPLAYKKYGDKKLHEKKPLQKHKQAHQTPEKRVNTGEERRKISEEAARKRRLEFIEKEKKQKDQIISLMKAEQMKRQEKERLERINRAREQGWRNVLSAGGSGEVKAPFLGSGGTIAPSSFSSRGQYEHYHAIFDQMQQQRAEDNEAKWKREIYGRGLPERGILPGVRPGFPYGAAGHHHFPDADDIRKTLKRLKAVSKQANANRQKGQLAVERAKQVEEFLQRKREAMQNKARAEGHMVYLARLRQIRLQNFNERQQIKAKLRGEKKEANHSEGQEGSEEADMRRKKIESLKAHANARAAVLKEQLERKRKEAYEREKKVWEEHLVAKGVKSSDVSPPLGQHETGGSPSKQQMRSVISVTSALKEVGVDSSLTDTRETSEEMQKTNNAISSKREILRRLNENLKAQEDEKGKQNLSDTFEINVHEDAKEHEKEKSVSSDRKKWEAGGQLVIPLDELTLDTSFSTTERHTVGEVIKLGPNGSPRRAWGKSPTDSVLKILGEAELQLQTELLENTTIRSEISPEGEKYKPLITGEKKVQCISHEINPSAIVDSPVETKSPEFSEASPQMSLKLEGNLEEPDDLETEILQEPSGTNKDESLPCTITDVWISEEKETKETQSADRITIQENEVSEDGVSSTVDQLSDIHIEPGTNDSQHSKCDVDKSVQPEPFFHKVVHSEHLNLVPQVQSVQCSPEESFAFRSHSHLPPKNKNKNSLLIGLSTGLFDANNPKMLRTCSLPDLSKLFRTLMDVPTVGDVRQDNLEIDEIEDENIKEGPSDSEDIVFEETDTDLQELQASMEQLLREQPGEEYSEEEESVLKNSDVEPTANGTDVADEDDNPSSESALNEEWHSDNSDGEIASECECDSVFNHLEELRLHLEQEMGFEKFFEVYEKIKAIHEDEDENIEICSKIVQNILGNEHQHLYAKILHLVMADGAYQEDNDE
# [3] = target: T2, Serine/threonine-protein kinase Nek1 (Homo sapiens); conditions: at 1 µM
# [4] = target: T3, Serine/threonine-protein kinase Nek2 (Homo sapiens) (UniProt P51955); conditions: at 0.1 µM
# T3 sequence (whole entry): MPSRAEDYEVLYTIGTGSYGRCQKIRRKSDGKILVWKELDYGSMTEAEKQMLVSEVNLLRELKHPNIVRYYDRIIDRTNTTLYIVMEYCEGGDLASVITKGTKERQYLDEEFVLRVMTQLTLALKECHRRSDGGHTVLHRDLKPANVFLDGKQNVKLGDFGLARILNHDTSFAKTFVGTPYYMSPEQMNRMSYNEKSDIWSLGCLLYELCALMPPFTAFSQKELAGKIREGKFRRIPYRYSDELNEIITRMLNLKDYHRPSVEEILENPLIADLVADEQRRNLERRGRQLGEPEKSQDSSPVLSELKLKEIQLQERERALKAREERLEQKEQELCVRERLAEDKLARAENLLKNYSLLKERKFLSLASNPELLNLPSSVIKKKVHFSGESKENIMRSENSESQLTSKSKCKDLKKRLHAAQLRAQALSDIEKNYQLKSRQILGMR
# [5] = target: T3, Serine/threonine-protein kinase Nek2 (Homo sapiens); conditions: at 1 µM
# [6] = target: Serine/threonine-protein kinase Nek6 (Homo sapiens) (UniProt Q9HC98); conditions: at 0.1 µM
# Chain of Serine/threonine-protein kinase Nek6 (Homo sapiens) (Q9HC98 whole entry): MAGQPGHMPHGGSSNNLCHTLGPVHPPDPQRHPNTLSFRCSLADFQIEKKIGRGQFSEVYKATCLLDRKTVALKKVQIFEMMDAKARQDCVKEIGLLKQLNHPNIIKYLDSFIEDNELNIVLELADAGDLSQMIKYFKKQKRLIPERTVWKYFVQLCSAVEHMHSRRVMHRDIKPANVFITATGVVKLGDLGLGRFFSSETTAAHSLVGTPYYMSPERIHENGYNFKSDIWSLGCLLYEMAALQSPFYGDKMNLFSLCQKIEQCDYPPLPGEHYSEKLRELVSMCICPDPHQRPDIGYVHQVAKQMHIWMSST
# [7] = target: Serine/threonine-protein kinase Nek6 (Homo sapiens) (UniProt Q9HC98); conditions: at 1 µM
# [8] = target: Serine/threonine-protein kinase Nek7 (Homo sapiens) (UniProt Q8TDX7); conditions: at 0.1 µM
# Chain of Serine/threonine-protein kinase Nek7 (Homo sapiens) (Q8TDX7 whole entry, looked up): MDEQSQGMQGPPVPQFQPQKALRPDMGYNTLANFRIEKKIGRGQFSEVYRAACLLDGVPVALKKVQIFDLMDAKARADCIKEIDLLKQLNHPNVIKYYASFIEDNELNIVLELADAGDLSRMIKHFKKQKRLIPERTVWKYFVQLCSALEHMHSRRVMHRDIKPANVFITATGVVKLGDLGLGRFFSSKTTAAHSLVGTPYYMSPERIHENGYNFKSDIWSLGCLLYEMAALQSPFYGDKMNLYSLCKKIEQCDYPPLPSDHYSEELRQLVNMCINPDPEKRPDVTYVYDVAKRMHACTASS
# [9] = target: Serine/threonine-protein kinase Nek7 (Homo sapiens) (UniProt Q8TDX7); conditions: at 1 µM
# [10] = target: T4, Serine/threonine-protein kinase Nek9 (Homo sapiens) (UniProt Q8TD19); conditions: at 0.1 µM
# T4 sequence (whole entry): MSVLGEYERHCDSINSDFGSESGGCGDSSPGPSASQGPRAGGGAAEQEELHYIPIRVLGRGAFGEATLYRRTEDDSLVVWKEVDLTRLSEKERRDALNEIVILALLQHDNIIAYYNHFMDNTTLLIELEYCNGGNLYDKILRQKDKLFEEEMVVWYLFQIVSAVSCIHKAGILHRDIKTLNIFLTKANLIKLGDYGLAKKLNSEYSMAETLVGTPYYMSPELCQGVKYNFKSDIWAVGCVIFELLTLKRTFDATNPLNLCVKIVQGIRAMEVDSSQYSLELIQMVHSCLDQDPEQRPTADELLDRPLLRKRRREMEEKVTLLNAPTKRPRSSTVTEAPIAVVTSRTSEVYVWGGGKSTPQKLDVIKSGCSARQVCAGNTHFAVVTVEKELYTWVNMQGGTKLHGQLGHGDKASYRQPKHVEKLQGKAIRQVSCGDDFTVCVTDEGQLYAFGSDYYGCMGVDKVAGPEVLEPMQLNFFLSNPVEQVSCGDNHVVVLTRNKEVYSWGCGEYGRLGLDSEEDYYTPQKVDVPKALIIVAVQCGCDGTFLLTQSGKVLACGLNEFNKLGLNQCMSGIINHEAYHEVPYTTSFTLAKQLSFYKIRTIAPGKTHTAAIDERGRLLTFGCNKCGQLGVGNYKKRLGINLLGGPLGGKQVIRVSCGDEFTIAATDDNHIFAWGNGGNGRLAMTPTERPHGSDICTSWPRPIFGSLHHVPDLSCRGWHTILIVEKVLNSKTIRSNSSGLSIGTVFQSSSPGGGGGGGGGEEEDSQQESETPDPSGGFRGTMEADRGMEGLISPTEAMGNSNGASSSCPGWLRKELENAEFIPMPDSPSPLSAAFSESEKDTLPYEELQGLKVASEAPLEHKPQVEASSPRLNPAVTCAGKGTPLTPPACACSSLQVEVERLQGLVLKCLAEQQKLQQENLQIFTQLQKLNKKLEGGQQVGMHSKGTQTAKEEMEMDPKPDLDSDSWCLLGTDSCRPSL
# [11] = target: T4, Serine/threonine-protein kinase Nek9 (Homo sapiens); conditions: at 1 µM
# [12] = target: Serine/threonine-protein kinase PLK1 (Homo sapiens) (UniProt P53350); conditions: at 0.1 µM
# Chain of Serine/threonine-protein kinase PLK1 (Homo sapiens) (P53350 whole entry): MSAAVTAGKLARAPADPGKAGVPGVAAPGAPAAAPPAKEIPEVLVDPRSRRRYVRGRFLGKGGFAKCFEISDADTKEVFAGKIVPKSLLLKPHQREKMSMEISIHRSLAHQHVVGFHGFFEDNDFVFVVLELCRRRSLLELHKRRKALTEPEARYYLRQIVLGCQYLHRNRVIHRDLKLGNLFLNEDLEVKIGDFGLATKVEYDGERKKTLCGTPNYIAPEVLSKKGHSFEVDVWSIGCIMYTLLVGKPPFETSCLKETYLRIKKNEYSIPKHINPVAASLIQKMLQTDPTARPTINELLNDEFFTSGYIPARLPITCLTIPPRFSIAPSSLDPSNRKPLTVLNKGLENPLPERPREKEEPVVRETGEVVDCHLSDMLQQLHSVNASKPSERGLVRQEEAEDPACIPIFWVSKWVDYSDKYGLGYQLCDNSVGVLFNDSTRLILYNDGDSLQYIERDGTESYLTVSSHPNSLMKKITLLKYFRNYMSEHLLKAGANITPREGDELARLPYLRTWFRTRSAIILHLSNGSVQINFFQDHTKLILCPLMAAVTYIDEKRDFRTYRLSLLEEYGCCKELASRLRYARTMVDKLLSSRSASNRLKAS
# [13] = target: Serine/threonine-protein kinase PLK1 (Homo sapiens) (UniProt P53350); conditions: at 1 µM
# [14] = target: T5, Dual specificity protein kinase TTK (Homo sapiens) (UniProt P33981); conditions: at 0.1 µM
# T5 sequence (whole entry): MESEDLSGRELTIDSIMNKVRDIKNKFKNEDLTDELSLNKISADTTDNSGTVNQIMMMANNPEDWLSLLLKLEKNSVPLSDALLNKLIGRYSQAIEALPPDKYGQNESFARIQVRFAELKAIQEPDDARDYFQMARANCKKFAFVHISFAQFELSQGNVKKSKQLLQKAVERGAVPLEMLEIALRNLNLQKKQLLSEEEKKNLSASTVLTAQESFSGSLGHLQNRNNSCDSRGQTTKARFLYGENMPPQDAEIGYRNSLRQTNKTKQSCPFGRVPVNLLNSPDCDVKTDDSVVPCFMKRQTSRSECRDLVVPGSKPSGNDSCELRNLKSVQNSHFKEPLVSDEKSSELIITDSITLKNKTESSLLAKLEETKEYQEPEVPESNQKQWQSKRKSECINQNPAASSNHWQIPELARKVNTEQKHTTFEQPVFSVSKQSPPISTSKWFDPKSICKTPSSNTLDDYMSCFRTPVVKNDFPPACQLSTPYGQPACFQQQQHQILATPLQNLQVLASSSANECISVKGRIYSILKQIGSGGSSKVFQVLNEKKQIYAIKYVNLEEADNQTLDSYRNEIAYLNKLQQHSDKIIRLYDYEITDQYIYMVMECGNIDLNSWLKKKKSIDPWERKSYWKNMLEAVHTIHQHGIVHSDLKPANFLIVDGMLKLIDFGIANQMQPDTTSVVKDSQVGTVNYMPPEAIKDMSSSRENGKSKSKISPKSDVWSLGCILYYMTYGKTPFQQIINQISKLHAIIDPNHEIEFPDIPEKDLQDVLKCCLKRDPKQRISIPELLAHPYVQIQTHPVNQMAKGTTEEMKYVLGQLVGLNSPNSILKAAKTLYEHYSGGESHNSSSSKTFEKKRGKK
# [15] = test system: T6, Receptor-type tyrosine-protein kinase FLT3 (Homo sapiens), P36888 [D835Y]; conditions: at 1 µM
# T6 sequence (whole entry): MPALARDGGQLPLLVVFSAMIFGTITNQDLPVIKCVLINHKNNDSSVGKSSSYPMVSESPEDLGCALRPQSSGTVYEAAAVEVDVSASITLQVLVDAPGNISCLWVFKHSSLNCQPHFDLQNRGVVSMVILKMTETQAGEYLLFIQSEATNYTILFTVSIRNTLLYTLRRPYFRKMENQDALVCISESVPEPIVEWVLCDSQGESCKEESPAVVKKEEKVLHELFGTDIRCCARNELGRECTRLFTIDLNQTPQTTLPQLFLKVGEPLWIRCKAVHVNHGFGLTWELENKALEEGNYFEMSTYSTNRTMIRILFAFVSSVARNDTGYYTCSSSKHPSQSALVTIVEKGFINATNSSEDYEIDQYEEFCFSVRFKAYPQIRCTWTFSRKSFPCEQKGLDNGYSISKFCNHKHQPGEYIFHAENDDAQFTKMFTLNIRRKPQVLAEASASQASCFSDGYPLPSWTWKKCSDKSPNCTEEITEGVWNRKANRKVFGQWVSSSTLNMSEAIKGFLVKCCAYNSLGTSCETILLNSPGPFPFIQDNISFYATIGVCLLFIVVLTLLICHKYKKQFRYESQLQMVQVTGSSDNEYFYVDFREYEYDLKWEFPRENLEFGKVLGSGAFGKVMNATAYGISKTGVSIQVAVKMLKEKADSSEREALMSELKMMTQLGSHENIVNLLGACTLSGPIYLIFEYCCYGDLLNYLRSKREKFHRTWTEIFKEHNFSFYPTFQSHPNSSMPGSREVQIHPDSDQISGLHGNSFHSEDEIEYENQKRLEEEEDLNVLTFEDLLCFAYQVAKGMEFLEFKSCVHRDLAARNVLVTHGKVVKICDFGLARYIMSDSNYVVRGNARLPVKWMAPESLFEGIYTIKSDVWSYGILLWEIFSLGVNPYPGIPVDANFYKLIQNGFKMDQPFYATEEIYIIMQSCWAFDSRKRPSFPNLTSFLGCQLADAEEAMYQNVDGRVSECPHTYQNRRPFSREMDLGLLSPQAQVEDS
# [16] = target: Vascular endothelial growth factor receptor 3 (Homo sapiens) (UniProt P35916); conditions: at 0.1 µM
# Chain of Vascular endothelial growth factor receptor 3 (Homo sapiens) (P35916 whole entry): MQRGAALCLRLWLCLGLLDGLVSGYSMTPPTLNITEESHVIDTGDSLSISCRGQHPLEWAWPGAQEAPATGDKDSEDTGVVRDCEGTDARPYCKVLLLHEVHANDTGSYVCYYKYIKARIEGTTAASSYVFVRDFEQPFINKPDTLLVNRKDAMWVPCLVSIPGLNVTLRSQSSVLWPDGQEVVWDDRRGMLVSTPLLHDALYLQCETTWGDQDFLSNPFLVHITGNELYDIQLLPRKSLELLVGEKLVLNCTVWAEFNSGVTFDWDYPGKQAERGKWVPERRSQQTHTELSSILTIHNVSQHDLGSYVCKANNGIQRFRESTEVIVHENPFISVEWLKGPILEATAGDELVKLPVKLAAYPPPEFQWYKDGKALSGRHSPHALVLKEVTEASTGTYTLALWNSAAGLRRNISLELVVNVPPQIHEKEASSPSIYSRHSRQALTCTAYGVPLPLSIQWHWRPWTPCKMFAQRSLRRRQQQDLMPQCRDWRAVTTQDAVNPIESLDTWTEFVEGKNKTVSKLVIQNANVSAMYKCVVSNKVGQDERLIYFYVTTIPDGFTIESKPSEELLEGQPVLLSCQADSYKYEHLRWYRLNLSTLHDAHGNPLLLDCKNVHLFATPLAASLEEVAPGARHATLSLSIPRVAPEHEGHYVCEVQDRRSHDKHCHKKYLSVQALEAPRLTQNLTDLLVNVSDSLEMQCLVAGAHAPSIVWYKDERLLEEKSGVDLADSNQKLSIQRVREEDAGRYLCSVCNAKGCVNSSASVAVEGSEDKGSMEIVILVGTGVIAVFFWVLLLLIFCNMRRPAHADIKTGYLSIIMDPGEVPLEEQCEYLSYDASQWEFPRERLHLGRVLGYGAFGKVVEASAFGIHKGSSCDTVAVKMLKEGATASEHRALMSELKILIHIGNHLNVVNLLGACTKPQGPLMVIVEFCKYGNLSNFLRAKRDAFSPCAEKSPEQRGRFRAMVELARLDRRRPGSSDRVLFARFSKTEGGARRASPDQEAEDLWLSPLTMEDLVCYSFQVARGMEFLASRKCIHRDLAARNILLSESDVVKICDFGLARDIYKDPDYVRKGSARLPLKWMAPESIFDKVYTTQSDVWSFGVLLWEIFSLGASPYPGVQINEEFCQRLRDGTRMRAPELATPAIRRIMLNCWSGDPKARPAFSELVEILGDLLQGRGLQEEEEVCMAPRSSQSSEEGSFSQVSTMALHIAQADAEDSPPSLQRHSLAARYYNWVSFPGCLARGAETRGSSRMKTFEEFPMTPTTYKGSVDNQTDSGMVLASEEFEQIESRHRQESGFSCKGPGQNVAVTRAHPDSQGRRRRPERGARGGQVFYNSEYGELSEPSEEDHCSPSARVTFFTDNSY
# [17] = target: Macrophage colony-stimulating factor 1 receptor (Homo sapiens) (UniProt P07333); conditions: at 0.1 µM
# Chain of Macrophage colony-stimulating factor 1 receptor (Homo sapiens) (P07333 whole entry): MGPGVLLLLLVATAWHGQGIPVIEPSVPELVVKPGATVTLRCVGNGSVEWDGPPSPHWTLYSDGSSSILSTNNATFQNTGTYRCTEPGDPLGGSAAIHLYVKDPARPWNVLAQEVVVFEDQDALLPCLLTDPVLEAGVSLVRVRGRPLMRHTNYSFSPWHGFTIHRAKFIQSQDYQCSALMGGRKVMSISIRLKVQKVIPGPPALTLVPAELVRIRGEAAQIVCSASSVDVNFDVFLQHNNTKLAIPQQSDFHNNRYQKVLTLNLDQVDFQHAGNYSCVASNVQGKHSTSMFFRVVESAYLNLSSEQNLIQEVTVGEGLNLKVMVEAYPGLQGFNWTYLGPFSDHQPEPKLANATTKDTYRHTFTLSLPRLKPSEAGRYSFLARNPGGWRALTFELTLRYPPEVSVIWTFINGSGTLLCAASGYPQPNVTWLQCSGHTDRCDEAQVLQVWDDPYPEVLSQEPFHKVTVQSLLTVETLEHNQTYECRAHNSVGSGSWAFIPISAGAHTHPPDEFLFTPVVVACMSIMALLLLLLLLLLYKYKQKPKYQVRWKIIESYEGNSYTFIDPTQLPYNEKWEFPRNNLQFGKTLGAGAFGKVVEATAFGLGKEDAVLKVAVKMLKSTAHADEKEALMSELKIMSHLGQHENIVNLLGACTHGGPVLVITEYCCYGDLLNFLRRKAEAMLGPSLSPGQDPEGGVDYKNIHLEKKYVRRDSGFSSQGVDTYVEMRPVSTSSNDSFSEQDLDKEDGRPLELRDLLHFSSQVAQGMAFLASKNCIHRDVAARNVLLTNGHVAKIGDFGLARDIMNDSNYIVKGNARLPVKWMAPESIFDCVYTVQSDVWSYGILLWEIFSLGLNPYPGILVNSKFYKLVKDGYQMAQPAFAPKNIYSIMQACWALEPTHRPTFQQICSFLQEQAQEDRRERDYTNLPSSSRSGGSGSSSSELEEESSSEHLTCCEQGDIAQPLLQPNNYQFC
# [18] = target: Macrophage colony-stimulating factor 1 receptor (Homo sapiens) (UniProt P07333); conditions: at 1 µM
# [19] = target: Tyrosine-protein kinase Fyn (Homo sapiens) (UniProt P06241); conditions: at 0.1 µM
# Chain of Tyrosine-protein kinase Fyn (Homo sapiens) (P06241 2-537 limits assumed): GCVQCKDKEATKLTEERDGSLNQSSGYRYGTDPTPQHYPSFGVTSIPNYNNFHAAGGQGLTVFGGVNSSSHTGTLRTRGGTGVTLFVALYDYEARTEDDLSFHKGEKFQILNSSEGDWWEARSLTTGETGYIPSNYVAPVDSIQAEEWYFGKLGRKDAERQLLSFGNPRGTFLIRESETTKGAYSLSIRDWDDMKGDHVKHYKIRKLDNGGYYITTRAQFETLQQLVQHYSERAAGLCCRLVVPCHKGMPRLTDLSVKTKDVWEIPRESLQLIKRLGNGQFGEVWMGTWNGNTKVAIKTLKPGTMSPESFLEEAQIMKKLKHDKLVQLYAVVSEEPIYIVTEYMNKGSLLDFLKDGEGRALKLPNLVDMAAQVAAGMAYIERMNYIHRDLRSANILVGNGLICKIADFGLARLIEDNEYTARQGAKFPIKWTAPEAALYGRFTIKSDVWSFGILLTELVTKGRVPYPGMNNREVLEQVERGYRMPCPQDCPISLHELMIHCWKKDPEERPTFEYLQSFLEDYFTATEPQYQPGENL
# [20] = target: Vascular endothelial growth factor receptor 3 (Homo sapiens) (UniProt P35916); conditions: at 1 µM
SMILES,inhibition [1] [%],inhibition [2] [%],inhibition [3] [%],inhibition [4] [%],inhibition [5] [%],inhibition [6] [%],inhibition [7] [%],inhibition [8] [%],inhibition [9] [%],inhibition [10] [%],inhibition [11] [%],inhibition [12] [%],inhibition [13] [%],inhibition [14] [%],inhibition [15] [%],inhibition [16] [%],inhibition [17] [%],inhibition [18] [%],inhibition [19] [%],inhibition [20] [%]
Fc1ccc(-c2ncn(C3CCNCC3)c2-c2ccnc(Oc3ccccc3)n2)cc1,3.7,1.07,1.73,3.29,1.85,7.63,2.1,2.34,6.68,2.53,5.18,3.38,3.09,6.21,-0.44,-7.44,-0.76,3.02,-2.88,
NC(=O)c1sc(-n2cnc3cc(C(F)(F)F)ccc32)cc1OCc1ccccc1Br,3.62,1.03,1.9,2.62,3.63,-1.58,-0.03,-3.9,3.69,8.36,10.3,21,69.5,2.94,4.97,2.24,-0.7,3.85,2.13,4.4
CCn1c(-c2nonc2N)nc2c(C#CC(C)(C)O)ncc(OC[C@@H]3CCCN3)c21,98.7,0.01,0.55,0.12,0.91,1.04,0.79,-0.99,-0.58,-1.1,0.02,-0.2,-3.86,4.43,-3.96,4.88,-2.54,1.4,0.24,33.9
Cc1cc(-c2ccco2)cc(C)c1/C=C/c1cncc(-c2nn[nH]n2)c1,3.83,1.34,1.67,1.03,1.44,0.53,-0.1,,0.89,3.25,1.42,1.22,0.57,4.5,-2.85,1.37,-0.94,2.32,1.3,2.25
